Reference: the OligoGym collection

Each sequence was assayed against ARPC4 (assay: pooled miR-30 sensor sort-seq; sequence = guide strand). Conditions: shRNA.

Sequence	sensor-assay potency score (higher = more potent)
TTTTCCTTCTCATTCCTGCTGA	0.452
TGTAACAGGAGCTCTTTGCTAC	-0.241
TTTGCTACTCCTGACTTCCACT	-1.07
TGTTTGTACATCTGCTCTGTGT	-0.895
TGTCGTTCCACAACCTGGGAGG	-0.878
TTGACTGACAGCTTCATCTCAC	0.494
AAATCTTCTCGATCTCATCAGC	-0.856
TTTCACAGCAATGCTGACCCGG	-0.244
TTGTGTTTGTACATCTGCTCTG	0.407
TTCACAGCAATGCTGACCCGGA	-0.48
TGTGTTTGTACATCTGCTCTGT	0.568

Each sequence was assayed against ASB15 in the same assay as above. Conditions: shRNA.

Sequence	sensor-assay potency score (higher = more potent)
TTTTTCATCAGCTTCATCCATT	-0.484
TGTATCTTTGAATAGCTGGTGG	-0.176
TATGTATCTTTGAATAGCTGGT	-0.171
TTACACAAGATGTCCATCCTGG	0.839
TTTATATTTTACATACTCCTGG	-0.0391
TATCTTTGAATAGCTGGTGGTA	-0.545
TTTCACAGCAATCAGAAGGGGG	-0.119
TTTATTACACAAGATGTCCATC	-0.601
TTAGCTGAATATCATAACTTGT	-0.69

The sequences below were run against ASCC1 in the same assay as above. Conditions: shRNA.

Sequence	sensor-assay potency score (higher = more potent)
TAGACCGGAATCCTTGTGGGGT	-0.676
TCTTGGACTGGATTCTTCCTGT	0.362
TTGGACTGGATTCTTCCTGTAA	-0.381
TCCATTTCTATTTTCTTCCTAG	-0.685
AATTACACCATTTCGATGCTGG	0.516
TTTCACACTATTCCACTCTTTC	-0.561
TTCTTCATGTTGATAGGTCTGT	1.07
TAGAAGTTCTCAAACAACTTTA	-0.0661
TAGCATCTCACATGTCTGCTGG	0.184
TCAACTAATTCTTGTAGCCTGT	-0.154
TATGCTTATAGAGCAAGCTGGG	-1
TCTCTTTCCAACTATATGCTTA	-0.403

What follows are sequences tested against ASCL1 in the same assay as above. Conditions: shRNA.

Sequence	sensor-assay potency score (higher = more potent)
TATAAAGTAAGACACATTGGTG	-0.186
TTGGGCGCTGACTTGTGACCGC	-0.646
AAGTCGTTGGAGTAGTTGGGGG	-0.573
ATGGAGTTCAAGTCGTTGGAGT	-1.08
TTGCTTGGGCGCTGACTTGTGA	-0.493
TGTCGCTTGACTTGCTTGGGCG	-1.29
TTCACTGTAAACCAATGTCTAC	-1.2
TCCACCTTACTCATCTTCTTGT	-0.496
